Screens as filed in PubChem.
This is a sample that favours compounds with a hit; in the whole collection about 15% have one here.
RORg inh – qHTS for inhibitors of ROR gamma transcriptional activity; Nuclear receptor ROR-gamma (Mus musculus), P51450; Drosophila S2 Gal4-RORgamma UAS-luciferase reporter, 20 h; Potency, µM (doses to about 53.6 µM), for inactives: top-dose activity change, negative = inhibition, most hits filed as inhibitors; 5.4% of 310,000 active; further: nearly all actives have a fitted effect of over 60% in size
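Luminescence from a UAS-regulated Photinus luciferase reporter in stably transfected Drosophila Schneider cells is measured; decreased signal marks ROR gamma inhibition. Fusion expression is induced by 700 uM copper sulfate for 20 hr.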
ELG1 repair inh – qHTS screen for small molecules that inhibit ELG1-dependent DNA repair in human embryonic kidney (HEK293T) cells expressing luciferase-tagged ELG1; HEK293T ELG1-luciferase reporter, luminescence, 16 h; DNA damage induced by 5-fluorouridine; Potency, µM (doses to about 46.1 µM), for inactives: top-dose activity change, negative = inhibition, actives largely listed as inhibitors; 2.3% of 330,000 active; further: nearly all actives have a fitted effect of over 55% in size
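In this reporter screen, reduction of luminescence relative to DMSO vehicle indicated activity. Compounds and 5-fluorouridine were added together to 2,000 cells per well, incubated for 16 hr at 37 °C, then developed with ONE-Glo.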
DT40 TDP1 no CPT – qHTS for Inhibitors of human tyrosyl-DNA phosphodiesterase 1 (TDP1): qHTS in cells in absence of CPT. DT40 Tdp1-/- hTDP1 cells, no CPT, ATP luminescence, 48 h. Potency, µM (top dose mostly 46.2 µM), without a hit: at the top dose activity change, negative = growth inhibition, hits mostly inhibitors. 15% of 420,000 active. AID 686978, 2013; further: nearly all actives have a fitted effect of over 55% in size
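No-CPT arm: Tdp1-/-;hTDP1 DT40 cells (400/well) plus compounds, incubated ≥48 hr at 37 °C. Readout CellTiter-Glo luminescence.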
VP16 counter – VP16 counterscreen qHTS for inhibitors of ROR gamma transcriptional activity. Potency, µM (titrated, usually from 53.6 µM), inactives show top-dose activity, negative = inhibition, actives largely listed as inhibitors. Drosophila S2 Gal4-VP16 UAS-luciferase, luminescence, 20 h. 3.5% of 310,000 active. AID 2546, 2010;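 further: Gal4-VP16 expression switched on by copper sulfate through the metallothionein promoter; nearly all actives have a fitted effect of over 50% in size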
ALOX12 inh – Primary qHTS assay for inhibitors of human arachidonate 12S-lipoxygenase (ALOX12): Round 2; Polyunsaturated fatty acid lipoxygenase ALOX12 (Homo sapiens), P18054; purified 12hLO, xylenol orange hydroperoxide absorbance; Potency, µM (series often up to 108 µM), inactives show at the highest dose activity change, negative = inhibition, usual class: inhibitors; 1.1% of 580,000 active; AID 1671190, 2021
Target sequence (P18054 whole entry, looked up): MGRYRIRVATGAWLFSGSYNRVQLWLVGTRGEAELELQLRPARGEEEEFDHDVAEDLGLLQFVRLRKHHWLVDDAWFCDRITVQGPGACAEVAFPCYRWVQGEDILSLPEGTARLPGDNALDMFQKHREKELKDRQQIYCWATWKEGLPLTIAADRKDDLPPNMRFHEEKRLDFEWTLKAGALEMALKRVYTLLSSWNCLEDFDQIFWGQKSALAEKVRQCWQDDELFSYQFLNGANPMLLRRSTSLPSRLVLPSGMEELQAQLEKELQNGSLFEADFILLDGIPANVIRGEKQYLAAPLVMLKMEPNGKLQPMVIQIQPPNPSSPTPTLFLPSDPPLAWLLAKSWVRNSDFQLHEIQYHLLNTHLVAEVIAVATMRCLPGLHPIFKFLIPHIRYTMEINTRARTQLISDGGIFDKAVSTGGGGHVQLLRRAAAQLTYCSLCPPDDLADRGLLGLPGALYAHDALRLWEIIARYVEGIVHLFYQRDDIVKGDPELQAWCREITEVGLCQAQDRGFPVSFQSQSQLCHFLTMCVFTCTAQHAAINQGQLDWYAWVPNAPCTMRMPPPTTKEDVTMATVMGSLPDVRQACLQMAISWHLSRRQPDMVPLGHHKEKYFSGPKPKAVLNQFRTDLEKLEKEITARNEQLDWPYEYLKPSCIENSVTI
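Purified human 12hLO at 150 nM in 25 mM Hepes, 0.01% Triton X-100, pH 7.0, preincubated 15 min at room temperature with compound. Reaction started with 40 uM arachidonic acid, 30 min at room temperature. Hydroperoxide measured by Fe-xylenol orange, 573/405 nm absorbance ratio.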
TDP1 cell CPT – qHTS for Inhibitors of human tyrosyl-DNA phosphodiesterase 1 (TDP1): qHTS in cells in presence of CPT. chicken DT40 Tdp1-/-;hTDP1 cells + 20 nM CPT, ATP luminescence, 48 h. Potency, µM (highest dose often 46.2 µM), for the others: top-dose activity change, negative = growth inhibition, most hits filed as inhibitors. 12% of 420,000 active; further: nearly all actives have a fitted effect of over 55% in size
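Chicken DT40 Tdp1-/- cells stably complemented with human TDP1 were seeded at 400 cells/well in medium containing 20 nM camptothecin, exposed to pin-transferred compounds, and grown at 37 °C for at least 48 hr. Viability was read as ATP luminescence.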
Numbers without * were called inactive; ? = inconclusive; / = no result given; [ ] = remark or other dose. The call rests on the fitted dose curve; in most records, active means well fitted curve in the direction sought with a large enough effect; inconclusive means small, poorly fitted or top-dose-only effect, or another doubt; inactive means no such curve, though single readings can be large; an effect the other way counts as inactive or inconclusive. On the % scale 0 is the no-effect control and ±100 the full control effect; potency means the concentration at half of the fitted maximal effect.

SMILES	RORg inh	ELG1 repair inh	DT40 TDP1 no CPT	VP16 counter	ALOX12 inh	TDP1 cell CPT
COCCNC(=S)N1CCc2cc(OC)c(OC)cc2C1COc1cc(C)cc(C)c1 (centres undefined)	?	?	?	22µM*	?	26µM*
CC1(C2CC2)NC(=O)N(CC(=O)N2CCN(c3cccc(C(F)(F)F)c3)CC2)C1=O (centres undefined)	/	?	12µM*	/	-8%	15µM*
CCN(CC)S(=O)(=O)c1ccc(N2CCOCC2)c(NC(=O)COc2ccccc2)c1	4%	?	?	-4%	-2%	?
COc1ccc(-c2noc(CC3CCN(C(=O)c4ccc(OC)cc4OC)CC3)n2)cc1	/	/	/	/	11%	/
CS(=O)(=O)c1ccccc1-c1nnc(NC(=O)c2ccc3c(c2)OCCO3)o1	/	/	?	/	-11%	-43%
COc1ccccc1-c1noc(CCCC(=O)Nc2ccc(C(N)=O)cc2)n1	-1%	?	2%	?	?	8%
COc1ccc(C(=O)N2CCc3ccc(C(=O)NCc4cccc(C)c4)cc32)cc1	/	/	/	/	-2%	/
CC(C)Cn1c(=O)c2ccccc2n2c(-c3ccc(Br)cc3)nnc12	/	/	?	/	-25%	?
CC(C)CC(NC(=O)OC(C)(C)C)c1cn([C@@H](Cc2cc3ccccc3[nH]2)C(=O)N2CCN(C(=O)OC(C)(C)C)CC2)nn1 (some centres undefined)	21%	?	18µM*	-3%	-22%	18µM*
CCOC(=O)C1(Cc2ccc(Cl)cc2)CCN(C(C)Cc2ccc(O)c(OC)c2)CC1 (centres undefined)	-12%	-1%	3.3µM*	16µM*	?	9.2µM*
O=C(CC1NC(=O)NC1=O)Nc1ccc(Cl)cc1 (centres undefined)	-40%	13%	21%	-4%	?	-19%
CC1CCN(S(=O)(=O)c2cccc(C(=O)N3CCN(c4ccc(F)cc4)CC3)c2)CC1	?	-11%	?	-66%	-20%	15µM*
O=C(NCc1ccc(F)cc1)c1c2c(nc3ccccc13)C(=O)N(C1CCCCC1)C2	/	/	?	/	-25%	?
N#C/C(=C\c1ccc(-c2ccc(S(=O)(=O)N3CCOCC3)cc2)o1)C(=O)NC1CC1	15%	?	21µM*	0%	-38%	12µM*
S=c1[nH]nc(COc2ccc(Cl)cc2)o1	6.3µM*	1%	0%	?	?	-12%
CCc1ccc(-c2cc(C(=O)NN3CCOCC3)c3ccccc3n2)cc1	-26%	?	1.3µM*	0%	12%	8.2µM*
CC(C)(C)NC(=O)NC(=O)C[n+]1ccc(Cc2ccc([N+](=O)[O-])cc2)cc1	-2%	-29%	2.1µM*	-3%	12%	4.1µM*
COc1cc(-c2noc(C)c2C#Cc2nccn2C)cc(OC)c1OC	-34%	?	13µM*	-2%	-4%	16µM*
COc1ccc(-n2c(C)cc(C(=O)COc3ccc(-n4cnnn4)cc3)c2C)cc1	-14%[10 µM]	-1%	?	5%	280%	?
Clc1cccc(-n2cc(-c3ccccc3)c3c(NC4CCCC4)ncnc32)c1	/	/	?	/	-12%	?
CCOc1ccc(NC(=O)c2ccc3c(=O)n(-c4ccc(OC)cc4OC)c(=S)[nH]c3c2)cc1	?	8.2µM*	/	16µM*	?	/
CCOC(=O)/C(C#N)=C/c1ccccc1OCc1ccc(Cl)cc1	/	/	/	/	24%	/
COc1ccccc1C(=O)NCC(=O)N/N=C/c1cc(Br)ccc1OC(=O)/C=C\c1ccco1	3.5µM*	-24%	?	7.1µM*	-14%	?
CCCc1cnc2c(c1SCc1ccc(C(F)(F)F)cc1)c(=O)n(C)c(=O)n2C	/	/	21µM*	/	-13%	?
Cc1ccc(Cl)cc1NC(=O)CC(O)(C(F)(F)F)C(F)(F)F	-13%[0.365 µM]	-17%	?	/	-9%	18µM*
SMILES	RORg inh	ELG1 repair inh	DT40 TDP1 no CPT	VP16 counter	ALOX12 inh	TDP1 cell CPT
CC(=O)N(c1ccc(C)cc1)S(=O)(=O)c1ccc(Cl)cc1	16%	-8%	-5%	10%	-30%	-7%
COc1cc(/C=N/N=C(N)N)ccc1OCc1ccc(Cl)cc1	-105%	?	5.8µM*	-27%[10 µM]	?	6.5µM*
c1cn(CCCNCc2ccc(-n3ccnc3)cc2)cn1	/	/	/	/	38%	/
O=C(CCCN1C(=O)/C(=C\c2ccccc2)SC1=S)Nc1ccc(O)cc1C(=O)O	?	?	-5%	?	?	-14%
CC/C=C(/C)C(=O)NC(C)CN1CCOCC1 (centres undefined)	/	/	/	/	-6%	/
OC(c1ccc(F)c(F)c1)c1nc(-c2ccc3c(c2)OCO3)cs1 (centres undefined)	/	/	?	/	?	21µM*
COc1cc(C(=O)Nc2nc(-c3ccc(F)cc3)cs2)ccc1OCC(=O)N1CCOCC1	?	?	12µM*	-16%	-13%	18µM*
O=C(c1ccccc1F)N1CCC2(CC1)C(=NC1CCCC1)NC(=O)N2c1cc(F)cc(F)c1	/	/	/	/	57%	/
C(=C\c1ccccc1)/CN1CCN(C(c2cc3ccccc3o2)c2nnnn2C2CCCC2)CC1 (centres undefined)	/	/	?	/	-17%	?
CC(C)(C)OC(=O)N1CCC(c2c(C(=O)O)cnn2-c2ccccc2Cl)CC1	39%	-4%	-11%	1%	20%	-10%
Cc1cc(/C=N/Nc2ccc([N+](=O)[O-])cn2)c(C)n1-c1ccccc1	23%	?	?	?	0%	18µM*
Cc1ccc(NC(=O)C2CCCN(S(=O)(=O)c3ccc(C)cc3)C2)cc1 (centres undefined)	/	/	16µM*	/	-10%	16µM*
Cc1cccc(N2CCN(C(=O)[C@H](C)N3C(=O)C4CC=CCC4C3=O)CC2)c1C (some centres undefined)	/	-26%	26µM*	/	-1%	23µM*
CCOc1ccc(NC(=O)c2nc(S(=O)(=O)Cc3ccc(C)cc3)ncc2Cl)cc1	/	/	0.63µM*	/	-29%	0.79µM*
COc1ccc(-c2nc(CSCC(=O)NC3CCCc4ccccc43)c(C)o2)cc1OC (centres undefined)	-16%	16µM*	21µM*	7%	0%	?
